High-throughput results: PubChem, National Center for Advancing Translational Sciences (NCATS)
An excerpt weighted towards active compounds, which were near 18% of everything screened.
TDP1 cell CPT: growth inhibition of DT40 Tdp1-/-;hTDP1 cells with camptothecin (screen for TDP1 inhibitors). chicken DT40 Tdp1-/-;hTDP1 cells + 20 nM CPT, ATP luminescence, 48 h. Potency, µM (top dose mostly 46.2 µM), hits mostly inhibitors. 12% of 420,000 active; further: nearly all actives have a fitted effect of over 55% in size
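Cell growth measured by CellTiter-Glo luminescence after a minimum 48 h, 37 C compound exposure with 20 nM CPT in Tdp1-knockout DT40 cells stably expressing hTDP1, seeded 400/well; qHTS titration format.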
PLK1 PBD inh: PLK1 (human) polo-box domain binding inhibition. 2.8% of 360,000 active. Potency, µM, hits mostly inhibitors. P53350. AID 720504. Plk1 PBD binding of FITC phosphopeptide, fluorescence polarization; further: series mostly up to about 57 µM; nearly all actives have a fitted effect of over 65% in size
Target sequence (P53350 whole entry, looked up, the tested form may be a part): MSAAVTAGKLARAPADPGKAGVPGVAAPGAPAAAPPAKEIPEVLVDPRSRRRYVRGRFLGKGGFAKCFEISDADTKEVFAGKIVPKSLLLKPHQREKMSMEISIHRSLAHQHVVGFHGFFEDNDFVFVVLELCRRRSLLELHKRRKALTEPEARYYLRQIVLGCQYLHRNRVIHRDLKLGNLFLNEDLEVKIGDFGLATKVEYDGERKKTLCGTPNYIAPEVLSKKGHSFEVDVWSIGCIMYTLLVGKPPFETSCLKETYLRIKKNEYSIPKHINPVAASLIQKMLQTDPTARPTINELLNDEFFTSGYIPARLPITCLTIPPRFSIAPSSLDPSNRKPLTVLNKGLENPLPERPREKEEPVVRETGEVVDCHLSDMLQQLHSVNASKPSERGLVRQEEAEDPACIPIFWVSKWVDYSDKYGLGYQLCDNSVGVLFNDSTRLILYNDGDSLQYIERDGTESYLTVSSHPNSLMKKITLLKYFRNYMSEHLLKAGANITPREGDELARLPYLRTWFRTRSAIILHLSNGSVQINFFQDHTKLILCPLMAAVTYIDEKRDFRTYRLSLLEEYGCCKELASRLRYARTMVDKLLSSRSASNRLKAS
VDR inhibitor: blocks the human vitamin D receptor | VDR-SRC2-3 peptide fluorescence polarization, 2 h | Potency, µM, usual class: inhibitors | 0.93% of 400,000 active
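Compounds are added to VDR with labelled SRC2-3 coactivator peptide and held 2 h at room temperature. Inhibition of the VDR–peptide interaction is then read as a change in fluorescence polarization.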
DT40 TDP1 no CPT: qHTS for Inhibitors of human tyrosyl-DNA phosphodiesterase 1 (TDP1): qHTS in cells in absence of CPT. DT40 Tdp1-/- hTDP1 cells, no CPT, ATP luminescence, 48 h. Potency, µM (doses to about 46.2 µM), most hits filed as inhibitors. 15% of 420,000 active. AID 686978, 2013; further: nearly all actives have a fitted effect of over 55% in size
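Camptothecin absent (DMSO only). Human TDP1-complemented DT40 knockout cells, 400 cells/well, 37 °C for minimum 48 hr; ATP measured via CellTiter-Glo, 30 min dark incubation, luminescence.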
TDP1 block: TDP1 (human) enzyme inhibition; Q9NUW8; recombinant TDP1, AlphaScreen DNA substrate cleavage; Potency, µM (titrated, usually from 130 µM), usual class: inhibitors; 0.28% of 350,000 active; AID 485290; further: nearly all actives have a fitted effect of over 40% in size
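E. coli-derived human Tdp1, 1 nM final. Cpd preinc 15 min RT; substrate 15 nM final, 5 min RT; AS bead mix 10 ug/ml final, 10 min RT. Signal loss = tyrosine-FITC cleavage. No-enzyme wells = max signal.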
KAT2A inh: GCN5L2 (KAT2A) acetyltransferase inhibition. GCN5L2 HAT assay, ThioGlo1 CoA-SH fluorescence. Potency, µM (highest dose often 58.9 µM), hits mostly inhibitors. 0.21% of 390,000 active. AID 504327
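Enzyme at 20nM final was mixed with library compounds for 15 min at room temperature. Peptide H3(1-25) at 75uM, acetyl-CoA at 70uM and ThioGlo1 at 50uM were then added. Plates were read immediately and after 20 min (Ex340nm/Em540nm).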
Numbers stand for hits; ! = a repeat was not active; [ ] = remark or other dose. The call rests on the fitted dose curve; in most records, active means well fitted curve in the direction sought with a large enough effect; inconclusive means small, poorly fitted or top-dose-only effect, or another doubt; inactive means no such curve, though single readings can be large; an effect the other way counts as inactive or inconclusive.

O=C(CCCN1CCC2(CC1)C(=O)N(Cc1cccc(F)c1)CN2c1ccccc1)c1ccc(F)cc1 was read as TDP1 cell CPT 30µM, VDR inhibitor inconclusive, DT40 TDP1 no CPT 15µM, TDP1 block inactive and KAT2A inh inactive.
For CC(C)(C)OOC(=O)c1ccccc1 the results were TDP1 block inactive.
`OCc1cnc[nH]1` gave TDP1 cell CPT inactive, PLK1 PBD inh inactive, VDR inhibitor inactive, DT40 TDP1 no CPT inactive, TDP1 block inactive and KAT2A inh inactive.
`CCOC(=O)c1cc2c(cn1)[nH]c1ccccc12` gave TDP1 cell CPT inconclusive, PLK1 PBD inh inactive, VDR inhibitor inactive, DT40 TDP1 no CPT 18µM!, TDP1 block inactive and KAT2A inh inactive.
`Cc1c(C(=O)NCc2ccc(Cl)c(Cl)c2)sc(=O)n1Cc1ccc(S(=O)(=O)N(C)C)cc1` gave TDP1 cell CPT 8.2µM, PLK1 PBD inh inactive and DT40 TDP1 no CPT 15µM.
Screening O=C1OC(c2ccc(O)c(S(=O)(=O)O)c2)(c2ccc(O)c(S(=O)(=O)O)c2)c2c(Br)c(Br)c(Br)c(Br)c21 returned TDP1 cell CPT inactive, VDR inhibitor 35.5µM, DT40 TDP1 no CPT inactive, TDP1 block inactive and KAT2A inh 28.2µM.
CC(C)c1ccc(OCC(=O)N2CCN(CCc3ccccn3)CC2)cc1 was read as TDP1 cell CPT inactive, VDR inhibitor inactive, DT40 TDP1 no CPT inconclusive, TDP1 block inactive and KAT2A inh inactive.
`NC(=O)C1(N2CCCCC2)CCN(Cc2ccccc2)CC1` gave TDP1 cell CPT inactive, PLK1 PBD inh inactive, VDR inhibitor inactive, DT40 TDP1 no CPT inactive, TDP1 block inactive and KAT2A inh inactive.
For Cc1cccc(-c2nc(CN3C(=O)CN=C(c4ccccc4)c4ccccc43)c(C)o2)c1 the results were TDP1 cell CPT inconclusive, VDR inhibitor inactive, DT40 TDP1 no CPT inconclusive, TDP1 block inactive and KAT2A inh inactive.
C[C@@H]1CC2C3CC=C4C[C@@H](O)CC[C@]4(C)C3CC[C@]2(C)[C@H]1O (stereo not given in full) was read as TDP1 cell CPT inactive, PLK1 PBD inh inactive, VDR inhibitor inactive, DT40 TDP1 no CPT inconclusive, TDP1 block inactive and KAT2A inh inactive.
Screening NCCNC[C@@H](N)CCCN=C(N)N[N+](=O)[O-] returned VDR inhibitor inactive, TDP1 block inactive and KAT2A inh inactive.
`CCOC(=O)c1c(C)[nH]c(C)c1S(=O)(=O)NCC(=O)N1CCN(c2cc(Cl)ccc2C)CC1` gave TDP1 cell CPT 23µM, VDR inhibitor inactive, DT40 TDP1 no CPT 18µM, TDP1 block inactive and KAT2A inh inactive.
`CCN(Cc1ccc(Cl)nc1)/C(=C/[N+](=O)[O-])NC` gave TDP1 cell CPT inactive, VDR inhibitor inactive, DT40 TDP1 no CPT inactive and KAT2A inh inactive.
For Cc1nnc2n1-c1sc(CCc3ccc(CC(C)C)cc3)cc1C(c1ccccc1Cl)=NC2C (stereo not given) the results were TDP1 cell CPT inconclusive and DT40 TDP1 no CPT 12µM.
Screening CCOC(=O)C1C(=O)N(C)C2(C)CC1c1cc(OC)ccc1O2 (stereo not given) returned TDP1 cell CPT inactive, PLK1 PBD inh inactive, VDR inhibitor inactive, DT40 TDP1 no CPT inactive, TDP1 block inactive and KAT2A inh inactive.
Screening CCOc1ccc(-c2cc(C)[n+](CCN3CCOCC3)c(-c3ccc(OCC)cc3)c2)cc1 returned TDP1 cell CPT 1.5µM, PLK1 PBD inh inactive, VDR inhibitor inactive, DT40 TDP1 no CPT 1.3µM, TDP1 block inactive and KAT2A inh inactive.
Screening C[C@@H](Cc1cccc(C(F)(F)F)c1)NCCCc1ccccc1 returned TDP1 cell CPT 13µM, VDR inhibitor inactive, DT40 TDP1 no CPT 13µM, TDP1 block inactive and KAT2A inh inactive[0.501 µM].
`COc1ccc(OC)c(N2C(=O)NC(=O)C(CCc3ccncc3)(CCc3ccncc3)C2=O)c1` gave TDP1 cell CPT inactive, PLK1 PBD inh inactive, VDR inhibitor inactive, DT40 TDP1 no CPT inactive, TDP1 block inactive and KAT2A inh inactive.
Screening C[C@H]1C/C=C/[C@H]2[C@H](O)[C@H](C)[C@@](C)(O)[C@H]3[C@H](Cc4ccccc4)NC(=O)[C@]32[C@H](O)/C=C/[C@](C)(O)C1 returned TDP1 cell CPT 3.7µM, PLK1 PBD inh inactive, VDR inhibitor inactive and DT40 TDP1 no CPT 8.2µM.
Screening COC(=O)C1=C(c2ccc(F)cc2OCc2ccccc2)C[C@@H]2CC[C@H]1N2C(=O)N1CCC(O)(c2ccc(Cl)cc2)CC1 returned TDP1 cell CPT inconclusive, PLK1 PBD inh inactive, VDR inhibitor inactive, DT40 TDP1 no CPT 23µM, TDP1 block inactive and KAT2A inh inactive.
Screening COC(=O)[C@@H]1[C@H]2CC[C@@H](C[C@H]1OC(=O)c1ccccc1)N2C returned TDP1 cell CPT inactive and DT40 TDP1 no CPT inactive.
COc1cc(CC(C)N)c(OC)cc1Br (stereo not given) was read as TDP1 cell CPT inconclusive and DT40 TDP1 no CPT 28µM.
`CC1CCCN(CCCNC(=O)c2ccc3c(c2)N(Cc2cccc(Cl)c2)C(=O)c2ccccc2S3=O)C1` (stereo not given) gave TDP1 cell CPT inconclusive, PLK1 PBD inh inactive and DT40 TDP1 no CPT inconclusive.
`O=C(O)/C=C/CO` gave TDP1 cell CPT inactive, VDR inhibitor inactive, DT40 TDP1 no CPT inactive, TDP1 block inactive and KAT2A inh inactive.
For CC[C@]1(O)CC[C@H]2[C@@H]3CCC4=CCCC[C@@H]4[C@H]3CC[C@@]21C the results were TDP1 cell CPT 7.5µM, VDR inhibitor inactive, DT40 TDP1 no CPT 5.3µM and KAT2A inh inactive.
Screening CN1C(=O)C(=Cc2cn(CC(=O)N3CCCCC3)c3ccccc23)C(=O)N(C)C1=O returned TDP1 cell CPT inactive, PLK1 PBD inh 13µM, VDR inhibitor inactive, DT40 TDP1 no CPT inactive, TDP1 block inactive and KAT2A inh inactive.
Cc1ccccc1-n1c(/C=C/c2c(C)[nH]c3ccccc23)nc2ccccc2c1=O was read as TDP1 cell CPT 2.1µM, VDR inhibitor inactive, DT40 TDP1 no CPT 1.8µM, TDP1 block inactive[12.3 µM] and KAT2A inh inactive.
CN1OCC2Cn3c(nc4ccccc43)C21 (stereo not given) was read as TDP1 cell CPT inactive, PLK1 PBD inh inactive, VDR inhibitor inactive, DT40 TDP1 no CPT inactive, TDP1 block inactive and KAT2A inh inactive.
For COC(=O)/C(C)=C\CC12OC(C)(C)C3CC(C=C4C(=O)c5c(OC)c6c(c(CC=C(C)C)c5OC431)OC(C)(CCC=C(C)C)C=C6)C2=O (stereo not given) the results were TDP1 cell CPT 4.61µM, VDR inhibitor 2µM, DT40 TDP1 no CPT 3.66µM, TDP1 block inactive and KAT2A inh inactive.
